Assay outcomes: PubChem, National Center for Advancing Translational Sciences (NCATS)
Cycloheximide cs – counter-screen hit for Shiga toxin inhibitors, cycloheximide; cell reporter, cycloheximide protein synthesis inhibition counterscreen; max response, %; 300,000 compounds, 12% hits; AID 2314; in the data active = max response mostly above about 13%, no sharp cut-off; inactive = mostly below about 14%; note: read at 38.3 µM for the half of the compounds with a filed dose
Shiga inhibitor – blocks Shiga toxin action in Vero cells; Vero cells, Shiga toxin protein synthesis inhibition reporter; inhibition, % at 38.7 µM; 290,000 compounds, 9.2% hits; AID 2315; in the data active = inhibition mostly above about 28%, no sharp cut-off; inactive = mostly below about 43%
NS1 inh – inhibitors of influenza NS1 protein function | Potency, µM (titrated, usually from 46.1 µM) | 270,000 compounds, 0.4% hits; note: actives are rising curves; nearly all actives have a fitted effect of over 50% in size
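In this qHTS, NS1 from influenza A is expressed in budding yeast, where it slows growth. Cells are switched from glucose to 2% galactose medium (pH 6.0, -URA), treated with compound, and growth recovery is read at OD600.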
SARS PLpro yeast – inhibitors of SARS-CoV papain-like protease in yeast; Potency, µM (highest dose often 32.9 µM), hits mostly activators; AID 485353; S. cerevisiae expressing SARS-CoV PLpro, growth rescue; 330,000 compounds, 0.19% hits; note: nearly all actives have a fitted effect of over 55% in size
Each line names hits and unclear results; the compound was inactive in the other large screens. A selection: hits, their analogues and other compounds. The true share with any hit is near 12%. Unless noted, calls come from the whole dose curve.

Cc1ccc2c(c1)Sc1c(ccc3ccccc13)N2	Cycloheximide cs 54, Shiga inhibitor 85
O=C(CSc1nnnn1C1CC1)N1CCN(Cc2ccccc2F)CC1	none (no result: Cycloheximide cs, Shiga inhibitor, NS1 inh)
Cc1cc(C)cc(OC(=O)CCN2C(=O)c3ccccc3C2=O)c1	SARS PLpro yeast inconclusive
O=C(Nc1ccc(Cl)cc1)c1ccc(OCC2CCCO2)cc1 (stereo not given)	Cycloheximide cs 42, Shiga inhibitor 95
Cc1ccc(CSCC(=O)N2CCCC2)cc1	Cycloheximide cs 23.7
Cc1ccc(C(=O)CC(C(=O)O)c2cn(CCC#N)c3ccccc23)cc1 (stereo not given)	NS1 inh inconclusive
C(=N\Nc1nc2ccccc2[nH]1)/c1cccs1	Cycloheximide cs 69.1, Shiga inhibitor 123.6
COc1ccc(Cc2nc(-c3ccc(Br)cc3)no2)cc1	Cycloheximide cs 29, Shiga inhibitor 31
Cc1cccc(Nc2ccccc2C(=O)OCC(=O)NCc2ccco2)c1C	none
CCOC(=O)Cc1ccc(NC(=O)c2ccc(C(C)(C)C)cc2)cc1	none
CC(C)(C)c1ccc(-c2nnc(SCC(=O)NC3CC3)o2)cc1	none (no result: Cycloheximide cs, Shiga inhibitor, NS1 inh)
O=C(CCNC(=O)c1ccc(Br)cc1)NCC1COc2ccccc2O1 (stereo not given)	Cycloheximide cs 23, Shiga inhibitor 71
O=C(CCCc1ccccc1)N1CCN(C2CCCCC2)CC1	Cycloheximide cs 29 (no result: Shiga inhibitor)
COc1cccc(/C=C/C(=O)N2CC(C)OC(C)C2)c1OC (stereo not given)	none
CCOc1ccc(NC(=O)CN2C(=O)C3CCCN3C2=O)cc1 (stereo not given)	Cycloheximide cs 15, Shiga inhibitor active
Nn1c(SCC(=O)NC2CCS(=O)(=O)C2)nc2scc(-c3ccccc3)c2c1=O (stereo not given)	none (no result: Cycloheximide cs, Shiga inhibitor, NS1 inh)
c1ccc(CSc2ncn(-c3ccccc3)n2)cc1	Cycloheximide cs 46, Shiga inhibitor 105
CCN(C(=O)c1ccc(S(=O)(=O)N(C)C)cc1)C(C)C(=O)Nc1ccc(C)cc1 (stereo not given)	none
COc1ccc(CCC(=O)NCC23CC4CC(CC(C4)C2)C3)cc1	Cycloheximide cs 14.8
O=C(COC(=O)CCc1ccc(S(=O)(=O)N2CCOCC2)cc1)NCc1ccccc1	none (no result: NS1 inh)
CCc1ccc(N2C(=O)CN(Cc3cccs3)C2=S)cc1	Cycloheximide cs 28.1 (no result: NS1 inh)
Cc1occc1C(=O)Nc1nnc(-c2cccs2)s1	Cycloheximide cs 34, Shiga inhibitor 107
CCc1ccc(Nc2ncccc2C#N)cc1	Cycloheximide cs 28
CC(=O)Nc1ccc(S(=O)(=O)N2CCN(C(=O)c3ccco3)CC2)cc1	Cycloheximide cs 21
COc1cc(C(=O)NCc2nnc(SCC(=O)Nc3cccc(C(F)(F)F)c3)o2)cc(OC)c1OC	none
C/C(=N\NC(=O)c1ccncc1)c1cccc(NC(=O)c2ccc(C(C)(C)C)cc2)c1	Cycloheximide cs 27, Shiga inhibitor 66
CC1=C(C(=O)Nc2ccccc2C(=O)NC2CCCCC2C)SCCO1 (stereo not given)	none
CCOC(=O)[C@@H]1[C@H]2COc3ccccc3[C@@H]2N2C(=O)N(c3cccc(F)c3)C(=O)[C@@]12C	none (no result: Cycloheximide cs, Shiga inhibitor, NS1 inh)
Nc1cccc(NC(=O)c2cccs2)c1	Cycloheximide cs 15
Nc1nc(NCc2c(F)cccc2Cl)nn1-c1ccccc1	Cycloheximide cs 25, Shiga inhibitor 56
CCOC(=O)C1(Cc2cccc(OC)c2)CCCN(S(=O)(=O)CC)C1 (stereo not given)	none
COc1ccc(C2C3C(=O)N(N(C)c4ncc(C(F)(F)F)cc4Cl)C(=O)C3ON2C)cc1 (stereo not given)	none (no result: NS1 inh)
CNC(=O)c1ccsc1NC(=O)c1ccc2c(c1)CCCC2	Cycloheximide cs 23
CCC1(C)Cc2sc3c(=O)[nH]c(=S)[nH]c3c2CO1 (stereo not given)	none (no result: NS1 inh)
O=C(Nc1ccccc1C(F)(F)F)c1ccccn1	Cycloheximide cs 32 (no result: NS1 inh)
COc1ccc(OC)c(/C=N/N=C(\N)c2nonc2N)c1	Cycloheximide cs 38, Shiga inhibitor 59
CC(=O)Oc1ccc(-c2csc(Nc3cccnc3)n2)cc1	none
Cc1ccccc1N(CC(=O)N/N=C/c1ccc(N(C)C)cc1)C(=O)c1ccccc1	Cycloheximide cs 34
Cc1cc(Br)ccc1SCC(=O)N1CCN(S(=O)(=O)c2ccccc2)CC1	Cycloheximide cs 33, Shiga inhibitor 38
Cc1ccc(CSC2=Nc3ccccc3C3=NC(CCC(=O)NCc4ccco4)C(=O)N23)cc1 (stereo not given)	none
Cc1cc(NC(=O)c2cc(-c3ccc(O)cc3)on2)no1	Cycloheximide cs 42.2, Shiga inhibitor 92.6
Cc1nc2c(-c3ccc(Cl)cc3)cnn2c(N)c1-c1ccc(F)cc1	Cycloheximide cs 64, Shiga inhibitor 138
CC(O)CNc1nc2ccccc2n1CC(=O)NC12CC3CC(CC(C3)C1)C2 (stereo not given)	none (no result: NS1 inh)
Cc1cc(C(=O)NNC(=S)NC2CCCCC2)cs1	Cycloheximide cs 17
COc1ccc(C(=O)NCc2cc3ccccc3n2C)cc1	Cycloheximide cs 28.9 (no result: Shiga inhibitor)
C=CCNC(=O)C1=NN(c2c(F)c(F)cc(F)c2F)C(=O)CC1	none
Cn1c(-c2ccc3c(c2)OCO3)cnc1NCc1cccc(Cl)c1	none
O=C1c2ccccc2C(=O)N1c1ccc(Cl)cc1	none
Cc1ccc(C(=O)Nc2sc3c(c2C(=O)O)CCCCC3)o1	Cycloheximide cs 37, Shiga inhibitor 54
COc1cccc(CN2CCN(CCCc3ccccc3)C(CCO)C2)c1O (stereo not given)	none
Cc1cc(NC(=O)Nc2cc(Cl)sc2Cl)no1	none
CCc1ccc(NS(=O)(=O)c2cc3[nH]c(=O)c(=O)[nH]c3cc2C)cc1	none
CC1CCCN(C(=O)CCc2ccccc2)C1 (stereo not given)	Cycloheximide cs 9.3, Shiga inhibitor active
Cc1ccc2nc(NC(=O)CSCC(=O)Nc3cc(C)on3)sc2c1	none (no result: Cycloheximide cs, Shiga inhibitor, NS1 inh)
O=C1NC(=S)/C(=C\c2ccc(-c3ccccc3Cl)o2)S1	Shiga inhibitor 31
Cc1nn(S(=O)(=O)c2ccc(F)cc2)c(C)c1S(=O)(=O)N1CCOCC1	none
O=C(c1ccco1)c1cn(Cc2ccc(Cl)cc2)c2ccccc12	Cycloheximide cs 23
Fc1ccc(-c2cnn3c(-c4cccs4)ccnc23)cc1	none (no result: NS1 inh)
Cc1cc(C(=O)COC(=O)c2ccc(Br)o2)c(C)n1C	Cycloheximide cs 40, Shiga inhibitor 58 (no result: NS1 inh)
C=CCNC(=O)c1ccc(-n2cccc2)cc1	Cycloheximide cs 30 (no result: NS1 inh)
O=c1ccc2cc([N+](=O)[O-])c(CCO)cc2o1	none
COc1ccccc1-n1c(C)cc(/C=C2/C(=N)N3C(=NC2=O)SN=C3S(C)(=O)=O)c1C	Cycloheximide cs 24, Shiga inhibitor 116 (no result: NS1 inh)
CC(C)(C)NC(=O)NC(=O)CSc1nnc(COc2ccccc2Cl)o1	Cycloheximide cs 15
CCOC(=O)C1=CN(C)C=C(C(=O)OCC)C1c1ccsc1	Cycloheximide cs 17, NS1 inh inconclusive
COc1cc(OC)cc(C(=O)OCC(=O)c2cc(C)n(CC3CCCO3)c2C)c1 (stereo not given)	none (no result: Cycloheximide cs, Shiga inhibitor, NS1 inh)
CC(=O)c1sc(-c2ccc(Cl)cc2)cc1N	Cycloheximide cs 27, Shiga inhibitor 35
CCCCCCOC(=O)C[N+](C)(C)CCOC1CC2CCC1(C)C2(C)C (stereo not given)	Cycloheximide cs 19.3
CSc1ncc(C(=O)Nc2ccc(C(C)=O)cc2)c(-c2ccccc2)n1	Cycloheximide cs 41, Shiga inhibitor 51
Cc1csc2nc(CNC(=O)c3ccco3)cn12	Cycloheximide cs 35, Shiga inhibitor 56
Cc1cccc2nc(CSc3ccc(Cl)cc3)cn12	Cycloheximide cs 49, Shiga inhibitor 91
